# Screening results as filed in PubChem.
# A selection: hits, their analogues and other compounds. The true share with any hit is near 9.7%.
# Autofluor 339: intrinsic fluorescence of library compounds, ex339/em460 – biochemical, MLSMR library, data from DPM-DC assay, artefact control, profiling panel | compound autofluorescence, ex339/em460 nm, NADH buffer; hits give high values; 1 = no-compound wells, NADH background | fluorescence fold increase at 10 µM | 5.5% of 65,000 active | AID 709;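 active = at 10 µM, mean starting fluorescence two-fold or more over control wells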;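 note: signal is the first read of a kinetic run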
# BAP1 block: human BAP1 deubiquitinase inhibition | Q92560 | recombinant BAP1, Ub-AMC hydrolysis fluorescence kinetic; hits give low values | calls only at 20 µM | 0.48% of 72,000 active;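 active = activity remaining at or below 50% of control, provided the compound also passes the data quality filters; inactive = the rest, including low values that fail the filters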;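 note: 100% = DMSO wells rate and 0% = substrate alone blank rate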
# M1 antagonist: blocks the rat M1 muscarinic receptor response to acetylcholine; CHO-M1 cells, Fluo-4 calcium, ACh EC80 antagonist mode; hits give low values; B-score at 10 µM; 3.4% of 64,000 active;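 active = calcium fluorescence response, raw or row-and-column corrected B-score, differing from the plate sample mean either way at a set confidence level, mostly lower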
# WNV NS2B-NS3 inh: inhibitors of West Nile virus NS2B-NS3 protease | AID 577 | P06935 | WNV NS2B-NS3 protease, fluorogenic substrate Ex360/Em465; hits give low values | 0.18% of 65,000 active | z-score (test concentration not listed); in the data active = z-score below about -3
# Target sequence (P06935 1371-1501 limits assumed): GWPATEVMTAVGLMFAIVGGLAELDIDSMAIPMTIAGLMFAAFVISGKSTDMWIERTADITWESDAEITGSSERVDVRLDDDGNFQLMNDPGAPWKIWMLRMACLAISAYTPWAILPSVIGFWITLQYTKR
# Target sequence (P06935 1502-1679 limits assumed): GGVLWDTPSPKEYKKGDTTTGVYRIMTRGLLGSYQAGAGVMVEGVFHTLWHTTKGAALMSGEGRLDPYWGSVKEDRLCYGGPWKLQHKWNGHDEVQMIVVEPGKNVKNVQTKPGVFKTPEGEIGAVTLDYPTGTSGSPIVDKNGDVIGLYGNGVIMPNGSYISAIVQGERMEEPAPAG
# Abs 340nm: compounds absorbing at 340 nm. 65,000 tested, under 10 active. compound absorbance at 340 nm, fold over control. fold change at 10 µM;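 active = at 10 µM dose, initial 340 nm absorbance at least 2 fold that of control wells; inactive = change under 2 fold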;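 note: initial absorbance extrapolated from kinetic A340 decline of NADH oxidation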
# M1 ag: agonists of M1 muscarinic receptor | CHO-M1 cells, Fluo-4 calcium fluorescence, agonist mode; hits give high values | B-score at 10 µM | 3% of 64,000 active | AID 626;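 active = fluorescence rise, raw or as B-score row- and column-corrected plate score, outside the 99.7% band of its plate's samples, either direction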
# The depositor's hits bear a star; i = inactive; / = no result given.
SMILES,Autofluor 339,BAP1 block,M1 antagonist,WNV NS2B-NS3 inh,Abs 340nm,M1 ag
CC(C)(C)c1ccc(C(=O)Nc2nnc(-c3ccc(F)cc3)s2)cc1,/,i,/,/,/,/
O=C(c1ccc(Cl)cc1)N1CCN(c2ccc(C(F)(F)F)cc2[N+](=O)[O-])CC1,/,i,/,/,/,/
O=C(C1CCCN(Cc2cccs2)C1)N1CCCCCC1 (stereo not given),0.96,i,-1.2,0.47,1,0.18
Cc1ccc2cc3cc(C(=O)NCCN4CCOCC4)oc3nc2c1,3.2*,i,-1.2,-0.21,1.1,0.79
COc1ccc(OC)c(NC(=O)CSc2nnc(CNC(=O)COc3ccc(Cl)cc3)o2)c1,1.1,i,1.1,-0.32,0.98,-1.6
Cc1oc2cc(OCc3ccc(Cl)cc3)ccc2c(=O)c1Oc1ccccc1,/,i,/,/,/,/
O=C(NCc1nnc(SCC(=O)N2CCC(Cc3ccccc3)CC2)o1)c1ccccc1F,1.1,i,0.7,0.22,0.99,-1.5
O=C(O)c1cc2c([nH]c1=O)CCCC2,2.3*,i,-2.2,-0.45,1,0.52
COCCOC(=O)C1=C(C)NC2=C(C(=O)CCC2)C1c1cc(OC)ccc1OC (stereo not given),/,i,/,/,/,/
COc1ccc(-c2cn3cccnc3n2)cc1NC(=O)C1CC1,3.2*,i,0.45,0.72,1.1,0.0052
Cc1cc(C)c2[nH]c(=O)c(C(c3nnnn3C(C)(C)C)N3CCN(C(=O)c4ccco4)CC3)cc2c1 (stereo not given),2.4*,/,0.16,-0.89,1.1,-0.66
CCCCOc1ccc2c(=O)c(-c3ccccc3OC)coc2c1,/,i,/,/,/,/
C=CCNc1ncnc2c1cnn2-c1ccc(C)cc1C,1.1,i,-0.11,0.09,1,0.13
Cc1cnc(NC(=O)C(C)N2C(=O)C3CC=CCC3C2=O)s1 (stereo not given),1.1,i,-0.41,-3.4*,1,0.15
Cc1ccc2[nH]c(-c3ccccc3)cc(=O)c2c1,2.2*,i,-0.69,-0.82,1.1,0.19
COc1ccc2[nH]c(=O)c3c(c2c1)OC(C)(C)C=C3,2.5*,/,0.27,-1.1,1.1,-0.092
Cc1ccc2nc(-c3ccc(C)c(NC(=O)c4ccc(Br)cc4)c3)oc2c1,/,i,/,/,/,/
COC(=O)[C@@H](NC(=O)NC(C)CCc1ccccc1)C(C)C (stereo not given in full),1.1,i,-0.26,0.44,1,0.18
O=C(c1cnn2c(C(F)F)cc(-c3ccccc3)nc12)N1CCSCC1,1.2,i,0.45,0.45,1.1,-1
CN(C(=O)c1cccc(C#N)c1)c1nnc(-c2cnccn2)s1,1.1,i,0.15,2.4,1,2.4
CCOc1cc(C2Nc3ccccc3C(=O)N2c2ccccc2OC)ccc1O (stereo not given),2.5*,i,0.92,0.46,1,0.091
CC1(C)CN=C(N2CCN(C3=NCC(C)(C)S3)CC2)S1,1.1,i,-6.3*,0.98,1,0.93
CCOC(=O)c1c(NC(=O)c2ccccc2F)sc(C(=O)Nc2ccc3c(c2)OCO3)c1C,/,i,/,/,/,/
Fc1ccc(-n2c(-c3ccco3)nc3nc4ccccc4nc32)cc1,5.1*,/,0.55,-0.09,1.1,-0.07
COc1ccc(CNC(=O)c2cnc3scc(C)n3c2=O)cc1,2.1*,/,0.32,-0.15,1.2,0.0036
SMILES,Autofluor 339,BAP1 block,M1 antagonist,WNV NS2B-NS3 inh,Abs 340nm,M1 ag
COc1cc(S(=O)(=O)N2CCCC3(CCCCC3)C2)ccc1-n1cnnn1,2.8*,i,-0.12,-0.21,1,-0.34
O=c1oc2c(CN3CCOCC3)c(O)c(Cl)cc2c2c1CCCC2,3.8*,i,0.61,5.9,1.1,-0.12
CC1=CC=CC2=NC(=O)CC(C)(C(=O)N(CC(=O)NC(C)C)C3CCCC3)N12 (stereo not given),3*,i,2,-0.06,1,2.2
O=[n+]1cc(-c2cc3ccccc3o2)n([O-])c2c1CCCC2,2.9*,i,-0.81,-0.26,1.2,-1.7
CC1(C)Cc2c(sc3nc(-c4cccs4)n(N)c(=O)c23)CO1,1.3,/,-1.8*,-0.48,1.1,5*
CC1=CCC2CC1NC(=O)CCOCCC(=O)NC2(C)C (stereo not given),/,i,/,/,/,/
CCC(Oc1ccccc1)C(=O)Nc1cccc2c1C(=O)c1ccccc1C2=O (stereo not given),/,i,/,/,/,/
CCCCn1c(SCc2nnc(-c3ccccc3)o2)nc2c1c(=O)n(C)c(=O)n2C,1.1,i,-0.32,-0.43,1,3*
CC1CN(c2oc(-c3ccccc3Cl)nc2C#N)CC(C)O1 (stereo not given),1.8,/,-0.55,-0.43,1.1,-0.14
Cc1cc(C)c(C)c(C(=O)c2ccc(Cl)cc2)c1C,/,i,/,/,/,/
CC(CNC(=O)c1cncc(O)c1)NC(=O)c1cncc(O)c1 (stereo not given),1.4,i,-0.37,-0.25,1.1,-0.52
Cn1nc(-c2ccc(C(=O)Nc3cccnc3)cc2)c2ccccc2c1=O,1.1,i,0.033,-0.74,1.1,0.46
CCOc1ccccc1NC(=O)c1c(NC(=O)CNCc2ccco2)sc2c1CCC2,1.4,i,-8.1*,-0.32,1.1,-0.59
CCOC(=O)CCn1c2nc(C)cc(C)c2c(=O)n1-c1ccccc1,4.5*,i,0.54,-0.29,1.1,0.48
COc1ccc2nc(C)c(C(=O)OCCN(C)C)cc2c1,2.1*,/,0.42,0.68,1,0.00039
COc1ccc2oc(=O)c(-c3csc(C)n3)cc2c1,/,i,/,/,/,/
COC(=O)C1=C(C)N(C)C(=S)NC1c1cccc(OC)c1 (stereo not given),/,i,/,/,/,/
O=C(Nc1nc(-c2ccccc2)c(C(=O)c2ccccc2)s1)c1cccc([N+](=O)[O-])c1,/,i,/,/,/,/
CCNC(=O)NC(=O)COC(=O)c1ccccc1SCC(=O)NC(=O)NCC,2.1*,i,0.87,-0.59,1.1,0.59
CC1CCN(C(=O)CSc2ccc3nnc(-c4ccc(F)cc4)n3n2)CC1,2.3*,i,0.39,-0.37,1,-0.67
CCN(CC)CCCNc1oc(-c2ccc(OC)c(OC)c2)nc1C#N,3.9*,/,0.2,2.5,1.1,-0.12
COc1ccc2c(c1)c1ncn(CCN3CCCC3)c(=O)c1n2C,3.7*,/,-0.23,0.07,1.1,-0.011
Cc1cccc2[nH]c3c(=O)n(CCN4CCNCC4)cnc3c12,2.5*,/,0.65,-0.93,1,0.47
COc1ccc(-c2nc(C#N)c(NCc3ccc(C)cc3)o2)cc1OC,2.1*,/,0.12,0.27,1.1,-0.91
Cc1ccc2nc3c(cc(C#N)c(=O)n3CC3CCCO3)c(=O)n2c1 (stereo not given),3.8*,i,0.049,4.3,1.1,-1.1
SMILES,Autofluor 339,BAP1 block,M1 antagonist,WNV NS2B-NS3 inh,Abs 340nm,M1 ag
O=C(CCSc1nnc2scc(-c3ccccc3)n12)NCc1ccc2c(c1)OCO2,1.1,i,-0.62,0.21,1,2.5
COC(=O)C1=CN(CCCN2CCCC2=O)C=C(C(=O)OC)C1c1ccccc1C(F)(F)F,2.2*,/,-0.52,1.4,1,-0.011
N#C/C(=C1/CCCCCN1)c1nc2ccccc2[nH]1,1.1,i,-0.14,-0.19,1.1,0.012
Cc1cccc(C(=O)Nc2nnc(CCc3ccccc3)s2)c1,/,i,/,/,/,/
COc1cccc(C2=CC(c3ccc(OC)c(OC)c3OC)n3nnnc3N2)c1 (stereo not given),1.2,i,-0.59,-1.1,1,0.34
COc1ccc2oc(-c3ccccc3)c(C(N)=O)c2c1,2.1*,i,-0.018,0.38,1.1,-1.3
